Test results taken from PubChem BioAssay AID1345085 (National Center for Advancing Translational Sciences (NCATS), 2018).
Results filed as inconclusive are left out. Calls of active or inactive are those of the source. Calls follow the shape of the dose curve; as a rule, active = well fitted cell-killing curve with a large enough effect; inconclusive = small, poorly fitted or top-dose-only effect, or effect the other way; inactive = no such curve, though single readings can be large or run the other way.

Test system: CAOV3
Assay: Confirmatory qHTS for gynecologic anti-cancer compounds from libraries of approved drugs and bioactive compounds; also: nearly all actives have a fitted effect of over 55% in size
Conditions: gynecologic cancer cell panel viability, ATPlite luminescence, 48 h; series mostly up to 57.6 µM; activity change, negative = viability loss: at the top concentration
Summary of the method: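 Viability is measured as ATP-dependent luciferase light using ATPlite, read 15 min after reagent addition at room temperature. Compounds, in DMSO, span 57.5 uM down to 0.977 nM over 11 threefold steps for 48 h.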
% is scaled to controls: 0 for no effect and ±100 for the full control effect; potency is read from the fitted curve at half-maximal effect.

Q: Which Potency does the source give for `Cc1ccc(C(=O)Nc2ccc(Oc3cc4cnn(C)c4cc3-c3cn[nH]c3)c(F)c2)c(=O)n1-c1ccc(F)cc1` here?
A: 6.85 µM (active)

Q: With `CN1CCN(c2cccc(Nc3nc4c(-c5ccc(S(C)(=O)=O)cc5)cccn4n3)c2)CC1` as the compound, how does the Potency read?
A: 27.3 µM (active)

Q: Which “activity change, negative = viability loss” value does the source give for `COc1ccc(-c2ccc3c(N4CCOCC4C)nc(N4CCOCC4C)nc3n2)cc1CO` (centres undefined) here?
A: -2.81% (inactive)

Q: How did the Potency turn out when `O=C(CCCCCCC(=O)Nc1ccccc1)NO` was run?
A: 12.2 µM (active)

Q: For `CNC(=O)c1ccccc1Sc1ccc2c(/C=C/c3ccccn3)n[nH]c2c1`, which Potency is on record?
A: 6.85 µM (active)

Q: Which Potency does the source give for `COc1cc(N2CCC(N)CC2)ccc1Nc1ncc(Cl)c(-c2c[nH]c3ccccc23)n1` here?
A: 3.43 µM (active)

Q: For `CN[C@@H](C)C(=O)N[C@H]1CN(C(=O)CC(C)C)CC[C@H]2CC[C@@H](C(=O)NC(c3ccccc3)c3ccccc3)N2C1=O`, which “activity change, negative = viability loss” value is on record?
A: -7.72% (inactive)

Q: `Cc1ccc(C(=O)Nc2cccc(C(F)(F)F)c2)cc1-c1ccc2nc(NCCN3CCOCC3)ncc2c1` was tested. Which Potency did it give?
A: 24.3 µM (active)

Q: With `CCCCc1nc2cc(/C=C/C(=O)NO)ccc2n1CCN(CC)CC` as the compound, how does the Potency read?
A: 4.85 µM (active)

Q: How did the Potency turn out when `COC(C)(C)CCn1nc(Nc2c(C)cccc2C)c2cnc(Nc3ccc(OCCN4CCCC4)c(F)c3)nc21` was run?
A: 21.7 µM (active)

Q: With `C1CCC(C(CC2CCCCN2)C2CCCCC2)CC1` (centres undefined) as the compound, how does the Potency read?
A: 24.3 µM (active)

Q: Which “activity change, negative = viability loss” value does the source give for `Cc1cc(C(=O)N2CCN(c3cccc(Cl)c3)CC2)n(-c2ccccc2)n1` here?
A: 9.33% (inactive)

Q: For `Nc1ncnc2c1ncn2[C@@H]1O[C@H](CO)C[C@H]1O`, which “activity change, negative = viability loss” value is on record?
A: 15.8% (inactive)

Q: How did the “activity change, negative = viability loss” value turn out when `CS(=O)(=O)c1ccc(C(=O)Nc2ccc(Cl)c(-c3ccccn3)c2)c(Cl)c1` was run?
A: 25.6% (inactive)

Q: How did the “activity change, negative = viability loss” value turn out when `CNc1nc(Nc2ccc(C(=O)N3CCOCC3)cc2OC)ncc1Cl` was run?
A: 10.9% (inactive)

Q: How did the Potency turn out when `Cc1ccc(C(N)=O)cc1Nc1nccc(-c2cn(C(C)C)c3cnccc23)n1` was run?
A: 17.2 µM (active)

Q: How did the Potency turn out when `Nc1nc(Cl)nc2c1ncn2C1OC(CO)C(O)C1F` (centres undefined) was run?
A: 0.544 µM (active)

Q: How did the Potency turn out when `Cc1ccc(C(=O)N(CCCN)C(c2nc3cc(Cl)ccc3c(=O)n2Cc2ccccc2)C(C)C)cc1` (centres undefined) was run?
A: 17.2 µM (active)

Q: How did the Potency turn out when `CC(Oc1cc(-n2cnc3ccc(CN4CCN(C)CC4)cc32)sc1C(N)=O)c1ccccc1C(F)(F)F` (centres undefined) was run?
A: 27.3 µM (active)

Q: Which Potency does the source give for `Cc1ccc(-n2[nH]c(C)c(N=Nc3cccc(-c4cccc(C(=O)O)c4)c3O)c2=O)cc1C` here?
A: 27.3 µM (active)

Q: With `CNC(=O)c1ccccc1Nc1nc(Nc2ccc(N3CCOCC3)cc2OC)ncc1Cl` as the compound, how does the Potency read?
A: 1.37 µM (active)

Q: For `NCCOc1cc(C(=O)Nc2cc(OCCN)c3ccccc3n2)nc(C(=O)Nc2cc(OCCN)c3ccccc3n2)c1`, which “activity change, negative = viability loss” value is on record?
A: -15.8% (inactive)

Q: `COc1cc(N2CCC(N3CCN(C)CC3)CC2)ccc1Nc1ncnc(Nc2ccccc2S(=O)(=O)C(C)C)n1` was tested. Which Potency did it give?
A: 15.3 µM (active)

Q: With `COc1ccc(OC)c(-c2nnc3ccc(-c4ccc(OC)c(O[C@@H]5CCOC5)c4)nn23)c1` as the compound, how does the Potency read?
A: 8.63 µM (active)

Q: For `CC[C@@]1(O)C(=O)OCc2c1cc1n(c2=O)Cc2c-1nc1ccccc1c2/C=N/OC(C)(C)C`, which Potency is on record?
A: 0.0968 µM (active)

Q: With `CN(C)C(CCOc1cccc2ccccc12)c1ccccc1` (centres undefined) as the compound, how does the Potency read?
A: 30.6 µM (active)

Q: Which “activity change, negative = viability loss” value does the source give for `CCCC(Nc1nc(-c2ccc(NC(=O)NCC)c(OC)c2)ncc1C)c1cccnc1` (centres undefined) here?
A: -17.6% (inactive)

Q: `CS(=O)(=O)c1ccc(-c2cnc(N)c(C(=O)Nc3ccccc3)n2)cc1` was tested. Which “activity change, negative = viability loss” value did it give?
A: -10.9% (inactive)

Q: With `CC(C)n1nc(-c2cc3cc(O)ccc3[nH]2)c2c(N)ncnc21` as the compound, how does the Potency read?
A: 19.3 µM (active)

Q: With `Cc1cnc(Nc2ccc(CN3CCOCC3)cc2)nc1Nc1cccc(S(=O)(=O)NC(C)(C)C)c1` as the compound, how does the Potency read?
A: 3.85 µM (active)

Q: How did the “activity change, negative = viability loss” value turn out when `C[C@]12CCC(=O)C=C1CC[C@@H]1[C@@H]2[C@@H](O)C[C@@]2(C)[C@H]1CC[C@]2(O)C(=O)CO` was run?
A: -8.12% (inactive)

Q: `O=C1N(c2ccccc2)c2ccccc2C1(Cc1ccncc1)Cc1ccncc1` was tested. Which “activity change, negative = viability loss” value did it give?
A: 12.6% (inactive)

Q: `CN(C)/N=N/c1nc[nH]c1C(N)=O` was tested. Which “activity change, negative = viability loss” value did it give?
A: 11% (inactive)

Q: With `CCc1cccc(CC)c1NC(=O)N1Cc2[nH]nc(NC(=O)c3ccc(N4CCN(C)CC4)cc3)c2C1` as the compound, how does the Potency read?
A: 2.43 µM (active)
